Experiments:
Conditions in all cases: concentration: 1 μM, replicates: in singlicate; n = 1
[1] = tested on: DYRK1B
[2] = tested on: DYRK2
[3] = tested on: EGFR
[4] = tested on: EIF2AK1
[5] = tested on: EPHA1
[6] = tested on: EPHA2
[7] = tested on: EPHA3
[8] = tested on: EPHA4
[9] = tested on: EPHA5
[10] = tested on: EPHA6
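Note: KINOMEscan kinase panel screen.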

Structure (SMILES)	%Inh [1]	%Inh [2]	%Inh [3]	%Inh [4]	%Inh [5]	%Inh [6]	%Inh [7]	%Inh [8]	%Inh [9]	%Inh [10]
C[C@@H]1CC[C@@H](C(=O)Nc2ccccc2)CN1c1cc(-c2ccc3c(N)n[nH]c3c2)nc(N)n1 [GSK2286062]	0%	3%	43%	0%	1%	17%	2%	0%	0%	0%
CCn1c(-c2nonc2N)nc2c(C#CC(C)(C)O)nc(OC[C@H](N)c3ccccc3)cc21 [GSK943949]	0%	9%	12%	0%	2%	5%	0%	0%	0%	0%
Cn1cc(-c2[nH]c3cc(NC(=O)[C@H](N)C4CCCCC4)cc4c3c2C=NNC4=O)cn1	0%	92.3%	81%	0%	25%	1%	56%	11%	12%	14%
CCS(=O)(=O)c1ccc(OC)c(Nc2nccc(-c3c(-c4cccc(NC(=O)c5c(F)cccc5F)c4)nn4ncccc34)n2)c1 [GSK326180]	0%	16%	99.3%	0%	23%	0%	12%	100%	0%	100%
O=C(NC1CCN(c2ccnc(Nc3ccc(F)cc3)n2)C1)c1cc2ccccc2s1 (stereo not shown) [GSK1379716]	14%	0%	22%	0%	9%	17%	0%	16%	2%	10%
Nc1ncnc2c1nc(-c1ccccc1)n2-c1ccccc1 [SKF-97293]	6%	25%	7%	20%	22%	0%	0%	30%	13%	28%
CSc1cccc2c(-c3ccncn3)c(-c3ccc(F)cc3)nn12 [GW514786]	0%	12%	70%	0%	18%	7%	0%	0%	0%	0%
O=C(Nc1cccc(-c2nn3ncccc3c2-c2ccnc(Nc3ccccc3)n2)c1)c1c(F)cccc1F [GSK198271]	100%	26%	100%	52%	42%	10%	4%	0%	0%	8%
Cc1ccc(S(=O)(=O)Nc2ccc(Nc3nccc(Nc4cccc5[nH]ncc45)n3)cc2)cc1 [GSK581271]	0%	12%	42%	0%	66%	21%	0%	13%	0%	0%
COC(=O)Nc1nc2cc(Oc3ccc(NC(=O)Nc4cc(C(F)(F)F)ccc4F)cn3)ccc2[nH]1.Cl.Cl [GW681170]	12%	0%	12%	5%	64%	92.3%	47%	81%	43%	91%

Source: PMC5540273 (PLoS ONE, 2017)
